The values below come from PubChem BioAssay (NCI).

This is part of a sample that, as a whole, favours compounds with a hit. Of some 83,000 tested, about 20% had one in any assay.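 Results are percent growth after 48 hours of single-concentration exposure. 100 means growth as in untreated cells, lower positive values show inhibition; negative values down to -100 show cell death.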 Unmarked numbers belong to inactive results. Activity calls are given as the source filed them. Rule for the calls: active = growth percent below 10; inactive = the rest.

Test in all cases: NCI-60 one-dose screen, 48 h (100 = growth as untreated, 0 = no growth, -100 = all killed)
Common to all, as to conditions: 10 µM unless noted

Test [1] deals with NCI-H226 lung.
For test [2], the system named is NCI-H322M lung.
The test system of test [3] is HOP-62 NSCLC.
Test [4] concerns NCI-H460 lung.
Test [5] has as its system NCI-H522 lung.
Test [6] deals with A549/ATCC NSCLC.
For test [7], the system named is 786-0 renal.
Test [8] deals with COLO 205 colon.
Test [9] deals with DU-145 prostate.
In test [10] the test system is K-562 leukemia.
Test [11] concerns MALME-3M melanoma.
The subject of test [12] is MDA-MB-231 breast.
Test [13] deals with RXF 393 renal.
Test [14] relates to SF-268 CNS.
Test [15] deals with SF-295 CNS.
Test [16] deals with SF-539 CNS.
Test [17] has as its system UACC-257 melanoma.
Test [18] relates to M14 melanoma.
For test [19], the system named is HCT-15 colon.

Turning to `CN(C)c1cccc2c(S(=O)(=O)N[C@H]3CC[C@H]4[C@@H]5CCc6cc(O)ccc6[C@H]5CC[C@]34C)cccc12`, the growth in [1] was 51%; in test [2] it was 57.3%; in [3], 66.8%; in test [4], 7.05% (active); in test [5], -10.5% (active); in test [6], 18.5%. In addition, the growth in test [7] was 34.9%; in test [8], 8.09% (active); in test [9], 24%; in [10], 2.22% (active); in test [11], 29.6%; in test [12] it was 35%. The growth in test [13] is 11.2%; in test [14], 40.6%; in test [15] it was 44.9%; in [16], 44.7%; in test [17] it was 52.8%; in [18] it was 31.3%. Also, the growth in test [19] is 18%.
With `CCOC(=O)/C(=C/c1ccccc1)C(=O)c1ccccc1`, the growth in test [1] was 84.3%; in test [2], 84.2%; in test [3] it was 74.9%; in test [4], 88.3%; in [5] it was 67.6%; in test [6], 79.8%. For the same molecule, the growth in [7] was 80.5%; in [8], 95.4%; in test [9] it was 50.3%; in test [10], 38.9%; in [12], 81.4%; in test [14], 62%. The growth in [15] was 83%; in test [16], 84.4%; in test [17] it was 64.1%; in test [18] it was 66.1%; in test [19], 51.9%.
In the case of `O=C(C(=O)N1CCOCC1)c1ccc(OC2OC(CO)C(O)C(O)C2O)cc1` (configuration not stated), the growth was 107% in test [1]; 115% in test [2]; 107% in [3]; 110% in test [4]; 79.9% in [5]; 107% in test [6]. In addition, the growth in test [7] is 103%; in [9] it was 125%; in [11] it was 129%; in [12] it was 107%; in test [13], 112%; in test [14], 115%. In addition, the growth in [15] is 115%; in test [16], 96.3%; in [17] it was 96.5%; in test [18], 102%; in test [19], 104%.
For the molecule `COC1=CC(c2ccc[nH]2)=N/C1=C\c1[nH]c(C)c(C(=O)CCC(=O)Oc2ccc3c(c2)CCC2C3CC[C@]3(C)C(=O)CC[C@@H]23)c1C` (some centres not stated), the growth is 81.4% in test [2]; 80.2% in test [3]; 48.3% in [4]; 57.3% in test [5]; 49.9% in test [6]; 75.8% in test [7]. Moreover, the growth in test [8] was 87.9%; in test [9] it was 28.5%; in test [10], 39.2%; in [11] it was 103%; in test [12] it was 1.14% (active); in test [13], 93.1%. The growth in test [14] is 52.6%; in test [15], 86.4%; in test [16] it was 83.7%; in test [17], 106%; in test [18] it was 104%; in [19] it was 45.6%.
Turning to `Nc1ccc2c3c(cccc13)-c1ccccc1-2`, the growth in [1] was 55.5%; in test [3], 100%; in test [4], 99.1%; in test [5], 68.5%; in test [6], 85.1%; in test [7], 68.4%. Besides, the growth in test [8] was 96.5%; in test [9] it was 109%; in [10], 84.4%; in [11] it was 98.4%; in test [12], 76.5%; in test [13], 93%. Besides, the growth in test [14] is 78.4%; in [15], 102%; in [17] it was 104%; in test [18] it was 90.2%; in test [19], 86.1%.
On to `COc1ccc(/C=C2\COc3ccc(O)c(O)c3C2=O)cc1OC`, for which the growth is 46.6% in test [1]; 48.9% in [2]; 11.6% in [3]; 1.26% (active) in [4]; -55.5% (active) in [5]; 31.7% in test [6]. Besides, the growth in test [7] is -17.8% (active); in test [8], 55.6%; in [9] it was 6.44% (active); in test [10] it was 0.0834% (active); in test [11], -57.4% (active); in [12] it was -2.32% (active). Besides, the growth is 9.74% (active) in test [14]; 72.2% in test [15]; -55.4% (active) in [16]; 31.4% in test [17]; -39.4% (active) in test [19].
For `CN1CCN(Cc2ccc(NC(=O)c3[nH]ncc3Nc3ccnc4ccnn34)cc2)CC1`, the growth was 65.7% in test [1]; 79.6% in [2]; 93.5% in test [3]; 63.7% in test [4]; 55.7% in test [5]; 81.3% in test [6]. For the same molecule, the growth in test [8] is 39.5%; in [9], 47.4%; in test [10], 34.9%; in test [11], 58.9%; in test [12], 99.9%; in [13] it was 51.5%. Further, the growth was 63.7% in test [14]; 88.7% in test [15]; 40.9% in test [16]; 77.9% in test [17]; 57.1% in [18]; 98% in test [19].
In the case of `Cc1nn(-c2ccccc2)c2nc(Cl)c(/C=C/C(=O)c3ccccc3)c(-c3ccccc3)c12`, the growth in [1] is 89.7%; in test [2], 105%; in test [3] it was 114%; in [4] it was 106%; in test [5], 89.9%; in test [6] it was 110%. Besides, the growth was 106% in test [7]; 121% in [8]; 115% in test [9]; 101% in [11]; 111% in test [12]; 103% in test [13]. Further, the growth was 106% in test [14]; 105% in test [15]; 114% in [17]; 90.1% in test [18]; 101% in [19].
`COc1ccc2[nH]cc(/C=C3/C(=O)Nc4ccc(F)cc43)c2c1`: the growth in [1] is 91.5%; in test [2], 94%; in [3] it was 105%; in test [4] it was 83.3%; in test [5], 81.5%; in test [6] it was 72.3%. The growth in test [7] was 115%; in test [8] it was 97.7%; in test [9], 95.3%; in test [10], 72.1%; in test [12], 87.6%; in [13], 91.5%. Further, the growth in [15] was 95.6%; in [16] it was 99.4%; in [17], 99.8%; in test [18] it was 98.2%.
On to `CCOC(=O)/C=C(/C)Sc1cc(O)c2ccccc2c1O`, for which the growth is 89.4% in test [1]; -19.9% (active) in test [2]; -64% (active) in test [4]; 12.7% in test [5]; -34.1% (active) in test [6]; 159% in test [7]. Also, the growth was 46.6% in test [8]; -100% (active) in test [9]; 17.6% in test [10]; -90% (active) in [11]; 14.7% in test [12]; 46.1% in test [13]. For the same molecule, the growth in [14] was 32.8%; in test [15], 30.2%; in [16], 5.78% (active); in [17] it was 5.04% (active); in test [18] it was -94.6% (active); in [19], -12.6% (active).
Consider `CCCc1cc(=O)n2c(C(=O)Nc3ccccc3OC)c(C(=O)Nc3ccc(F)cc3)sc2n1`, for which the growth in test [2] is 57.9% [30 µM]; in test [3], -16.7% [30 µM] (active); in [4], 44.6% [30 µM]; in test [5], 46.7% [30 µM]; in test [6], 16.1% [30 µM]; in [7], 36.2% [30 µM]. The growth in test [8] was 72.5% [30 µM]; in test [9], 53.9% [30 µM]; in test [10], 3.51% [30 µM] (active); in test [11], 64.1% [30 µM]; in test [12], 58.3% [30 µM]; in test [13], -19.5% [30 µM] (active). The growth is -16.3% [30 µM] (active) in test [14]; -18.7% [30 µM] (active) in test [15]; -47% [30 µM] (active) in [16]; 76.3% [30 µM] in test [17]; 80.6% [30 µM] in [18]; 79% [30 µM] in test [19].
